# Assay outcomes: PubChem BioAssay, Columbia University Molecular Screening Center
# HUVEC tox IL1B – toxic to HUVEC cells under IL-1B stimulation. cell count reduction, % at 2 µM. hit rate 0.41% among 94,000. AID 845. HUVEC cell count loss, Hoechst imaging, IL-1B stimulated;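 active = cell count reduction more than 3 SD above the screen-wide mean, cut at about 70% in these data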
# NFkB transloc pot – enhances IL-1B driven NFkB nuclear translocation. hit rate 0.3% among 94,000. AID 819. activation, % at 2 µM. HUVEC IL-1B NFkB p65 nuclear translocation imaging;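 active = activation above 40%, about the mean plus 3 SD, also judged a hit on visual image review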;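 also: percent activation is computed from the nuclear over cytoplasmic p65 intensity ratio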
# IL1B NFkB inh – blocks IL-1B driven NFkB nuclear translocation in HUVEC cells; HUVEC IL-1B NFkB p65 nuclear translocation imaging; inhibition, % at 2 µM; hit rate 0.43% among 94,000; AID 796;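 active = inhibition above about 30% together with a positive call from visual inspection of the well image, limit read from the data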;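 also: nuclear over cytoplasmic p65 intensity ratio measured by imaging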
# sEH inhibitor – soluble epoxide hydrolase (human) inhibition; P34913; recombinant human sEH enzymatic activity assay; inhibition, % at 2 µM; hit rate 0.34% among 91,000; AID 707; in the data active = inhibition above about 80%
# Target sequence (P34913 whole entry, looked up): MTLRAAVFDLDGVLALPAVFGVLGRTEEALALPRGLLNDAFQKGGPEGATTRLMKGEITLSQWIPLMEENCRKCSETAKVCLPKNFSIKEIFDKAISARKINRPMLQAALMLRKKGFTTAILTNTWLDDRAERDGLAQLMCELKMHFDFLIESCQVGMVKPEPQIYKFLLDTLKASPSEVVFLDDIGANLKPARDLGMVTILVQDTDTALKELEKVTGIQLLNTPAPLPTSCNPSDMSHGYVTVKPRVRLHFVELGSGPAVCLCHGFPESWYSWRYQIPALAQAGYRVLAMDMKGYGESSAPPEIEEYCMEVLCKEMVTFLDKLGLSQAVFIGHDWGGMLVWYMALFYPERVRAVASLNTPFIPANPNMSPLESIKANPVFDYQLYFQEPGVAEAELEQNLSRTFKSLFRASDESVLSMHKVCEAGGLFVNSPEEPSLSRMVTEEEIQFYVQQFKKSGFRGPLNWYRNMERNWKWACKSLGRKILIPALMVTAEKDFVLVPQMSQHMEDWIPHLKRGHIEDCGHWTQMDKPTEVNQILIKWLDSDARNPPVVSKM
# sEH activator – soluble epoxide hydrolase (human) activation; activation, % at 2 µM; hit rate 0.04% among 91,000; P34913; AID 717; purified human sEH enzymatic activity, activator screen; in the data active = activation above about 37%
# Hits are given with their value; – = inactive; · = no result given. In the library only some 1.1% were active in any assay of this set; here they are far more common.
SMILES,HUVEC tox IL1B,NFkB transloc pot,IL1B NFkB inh,sEH inhibitor,sEH activator
Cc1ccc(S(=O)(=O)N2CCN(C(=O)c3ccccc3)CC2)cc1,–,–,–,–,–
Cc1ccc(C(=O)N(c2c(C)n(C)n(-c3ccccc3)c2=O)C(C)C)cc1,·,·,·,–,–
O=C(O)CSCCc1ccccn1,–,–,–,–,–
Cc1ccn(CCSCC(=O)O)n1,86.3,–,–,–,–
CCCc1nc(SCC(=O)N2CCCc3ccccc32)c2c(=O)n(C)c(=O)n(C)c2n1,–,–,–,–,–
COc1ccc(NC(=O)/C(Cl)=C(/Cl)S(=O)Cc2ccccc2)cn1 (centres undefined),–,–,65,–,–
Cn1c(C(=O)NCCCN2CCCCCC2)cc2c(=O)n(C)c3ccccc3c21,–,–,–,–,–
COc1ccc(S(=O)(=O)N2CCOCC2)c(Cl)c1Cl,–,–,–,–,–
COc1ccc(-c2nn(C)c(=O)c3ccccc23)cc1NC(=O)Cn1nc(-c2ccccc2)c2ccccc2c1=O,–,–,–,–,–
Cc1cc(-c2ccccc2)nc(N2CCC(C(=O)NCc3ccccc3Cl)CC2)n1,–,–,–,82,–
Cc1ccc(N/C=C/C(=O)C(C)(C)C)c(O)c1,–,–,–,–,–
Nc1nc(SCC(=O)Nc2ccccc2Sc2ccccc2)n[nH]1,–,–,–,–,–
O=C(OCn1ncc(Cl)c(Cl)c1=O)c1ccccc1Cl,–,–,90.3,–,–
Cc1cc2nc3c(c(=O)n2[nH]1)CCCC3,–,–,–,–,37
CC(c1ccccc1)N1CCn2c(nc3cc(NC(=O)NC4CCCCC4)ccc32)C1 (centres undefined),–,–,–,97,–
COc1ccc(CNC(=O)C(c2ccco2)N(Cc2ccccc2)C(=O)Cc2cccs2)cc1 (centres undefined),–,–,–,–,–
CC(=Nc1ccc(C)cc1)c1sc2ccccc2c1O,–,–,–,–,–
Cc1ccc(NC(=O)NCCCc2ccccc2)cc1,–,–,–,83,–
COc1ccc(C2(CNC(=O)/C=C\c3ccco3)CCCC2)cc1OC,–,–,–,–,–
COc1ccc2o/c(=N\O)c(C(=O)Nc3ccccc3OC)cc2c1,76,–,–,–,–
Cc1ccc(Cl)cc1NC1=C/C(=N\S(=O)(=O)c2cccs2)c2ccccc2C1=O,–,41,–,–,–
COC(=O)c1oc2ccc(Br)cc2c1-n1cccc1,–,–,40,–,–
COC(=O)c1cc(COc2ccc3oc(C)c(C(=O)OC)c3c2)c(C)o1,–,–,–,–,–
COc1ccc(OC)c(NC(=O)c2cc3ccccc3o2)c1,–,–,–,–,–
CCC1c2ccc(C)n2CCN1C(=O)Nc1ccccc1C(=O)OC (centres undefined),92,–,–,–,–
SMILES,HUVEC tox IL1B,NFkB transloc pot,IL1B NFkB inh,sEH inhibitor,sEH activator
O=C(Nc1ccc2nc(-c3ccc(Br)o3)[nH]c2c1)c1cccs1,84,–,99,–,–
Cc1ccccc1CNC(=O)c1ccc(CSCc2ccccc2)cc1,–,–,–,–,–
Cc1noc2ncc(C(=O)c3cc(F)ccc3O)cc12,93.3,–,–,–,–
O=C(Nc1ccccc1Cl)N1CCN(c2ncccn2)CC1,–,–,–,–,–
O=S(=O)(NC1CC2CCC1C2)c1ccc(Br)s1 (centres undefined),–,–,–,–,–
CSc1ccccc1NC(=O)Nc1ccc(Cl)cc1,–,–,–,–,–
Cc1cc(C)c(S(=O)(=O)N(CC(=O)N2CCOCC2)C2CCCCC2)c(C)c1,75,–,–,–,–
COc1ccc(/C=N/NC(=O)C(Cc2c[nH]c3ccccc23)NC(=O)OCC(C)C)cc1[N+](=O)[O-] (centres undefined),–,–,–,–,–
COc1ccc(CNC(=O)C(c2ccco2)N(Cc2cccs2)C(=O)Cc2cccs2)cc1 (centres undefined),–,41.0,–,–,–
O=C(OCn1ncc(Cl)c(Cl)c1=O)c1ccc(F)cc1,–,–,93.2,–,–
c1cncc(-c2noc(CC3CCCCC3)n2)c1,–,–,–,–,–
CC1CN(c2ccc(S(=O)(=O)N3CCOCC3)cn2)CC(C)O1 (centres undefined),–,–,40.3,–,–
O=C(Cn1ncc(Cl)c(Cl)c1=O)c1ccc(Cl)cc1,–,–,–,–,–
COc1ccc(NC(=O)CSc2nnc(C3CC3)n2N)cc1,–,–,–,·,·
CC(NS(=O)(=O)c1ccccc1)C(=O)Nc1nccs1 (centres undefined),–,44,–,–,–
COc1ccc(C(=O)c2ccc(OC)c(OC)c2)cc1OC,–,–,–,–,–
CCOC(=O)c1ccccc1NC(=O)N1CCn2c(C)ccc2C1CC (centres undefined),–,–,–,–,–
COC(=O)c1cc(OC)c(OCc2cc(C(=O)OC)oc2C)c(OC)c1,89,–,–,–,–
CCOC(=O)c1cnc(SCC(=O)Nc2cc(OC)cc(OC)c2)nc1N,–,50.3,–,–,–
COc1ccc(CNC(=O)C2CCCN(S(=O)(=O)c3cc(C)ccc3OC)C2)cc1 (centres undefined),–,–,64.2,–,–
CCOC(=O)CSC1=NC(=O)/C(=C\c2ccc(Cl)cc2)S1,–,–,–,–,–
COc1cccc(CNC(=O)C2CCN(Cc3cnn(-c4ccccc4)c3-n3cccc3)CC2)c1,–,63,–,–,–
Cn1cnc2cc(NS(=O)(=O)c3ccc(Br)cc3)ccc21,–,–,–,–,–
CCOc1ccc(OCC)c(NC(=O)C2CCCN2S(=O)(=O)c2cccc3cccnc23)c1 (centres undefined),–,–,–,·,·
CCc1nnc(NC(=O)Cc2ccc(OCc3c(C)noc3C)cc2)s1,–,–,–,–,–
SMILES,HUVEC tox IL1B,NFkB transloc pot,IL1B NFkB inh,sEH inhibitor,sEH activator
CSc1cccc(NC(=O)Nc2ccc(Cl)cc2)c1,–,–,76,82,–
CCCCS(=O)(=O)Nc1ccc2ncn(C)c(=O)c2c1,72,–,–,–,–
CCC(C)(C)NC(=O)C(c1cccn1C)N(Cc1ccc(OC)cc1)C(=O)Cn1nnc2ccccc21 (centres undefined),–,–,–,–,–
COc1ccc(C(=O)c2ccc(OC)c(N)c2)cc1N,–,70.0,–,–,–
COC(=O)c1cc(NC(=O)Cc2ccc(OC)cc2)cc(C(=O)OC)c1,–,–,–,–,–
Cc1noc(NS(=O)(=O)c2ccc(NC(=O)CSc3nc4c(cc3C#N)CCC4)cc2)c1C,–,67.6,–,–,–
O=C(c1ccncc1)c1ccc(Br)cc1,–,–,–,–,–
CCOc1ccc(CCNC(=O)c2cc3ccccn3n2)cc1OCC,–,–,–,–,–
Cc1noc(NS(=O)(=O)c2ccc(NC(=O)CSc3nc4ccccc4s3)cc2)c1C,74.4,–,–,–,–
CC(=O)Nc1c(C(=O)N2CCN(c3ncccn3)CC2)cnn1-c1ccccc1Cl,–,40,–,–,–
COc1ccc(CNC(=O)C2CCN(S(=O)(=O)c3cc(OC)ccc3OC)CC2)cc1,–,–,–,–,–
COC(=O)c1ccc(Cl)c(NC(=O)c2ccc(-c3ccccc3)cc2)c1,–,–,–,–,–
